SMILES strings stand for the structures. The source made the active and inactive calls. Rule for the calls: active = hit-call score of the fitted dose curve at least 0.9, where 1 is the maximum; inactive = score below 0.9.

Read-out in assay [1]: Urokinase-type plasminogen activator receptor (uPAR), PLAUR (gene 5329)
The assay can be described thus: BSK_4H_uPAR: BioMAP Diversity Plus: 4H Assay for Urokinase-type plasminogen activator receptor (uPAR) Biomarker Activity (AID 2283030). The conditions noted are these: primary human endothelial cells (HUVEC); actives raise or lower the signal. The procedure, abridged:
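Human umbilical vein endothelial cells in the 4H system, 24 h after chemical dosing. Cell-surface uPAR measured by ELISA, fitted in both directions versus DMSO; cytotoxicity checked by SRB total protein in parallel cultures.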

Read-out in assay [2]: Vascular endothelial growth factor receptor 2 (Homo sapiens) (UniProt P35968)
The assay can be described thus: BSK_4H_VEGFRII: BioMAP Diversity Plus: 4H Assay for Vascular endothelial growth factor receptor 2 (VEGFR2) Biomarker Activity (AID 2283031). The conditions noted are these: primary human endothelial cells (HUVEC); actives raise or lower the signal. Summed up:
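Primary human umbilical vein endothelial cells (4H system), 24 h exposure; cell-surface VEGFR2 measured by ELISA. Bidirectional fitting versus DMSO; cytotoxicity checked in parallel by SRB total-protein staining.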

Read-out in assay [3]: Vascular cell adhesion molecule 1 (VCAM1), VCAM1 (gene 7412)
The assay can be described thus: BSK_4H_VCAM1: BioMAP Diversity Plus: 4H Assay for Vascular cell adhesion molecule 1 (VCAM1) Biomarker Activity (AID 2283033).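 Note: cell-surface VCAM-1 protein measured by ELISA.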 The conditions noted are these: primary human endothelial cells (HUVEC); actives raise or lower the signal. The procedure, abridged: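 VCAM-1 ELISA read 24 h after chemical dosing of HUVEC in the BioMAP 4H system, with gain or loss of signal fitted relative to DMSO. Parallel SRB staining (560 nm) checked overt cytotoxicity.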

Read-out in assay [4]: Interferon-gamma inducible Protein 10 (IP10), CXCL10 (gene 3627)
Nature of the assay: BSK_BE3C_IP10: BioMAP Diversity Plus: BE3C Assay for Interferon-gamma inducible Protein 10 (IP10) Biomarker Activity (AID 2283034). The conditions noted are these: primary human bronchial epithelial cells; actives raise or lower the signal. The procedure, abridged: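 IP-10 quantified by ELISA in human primary bronchial epithelial cell cultures at 24 hours post-dosing. Gain or loss of signal fitted relative to DMSO; parallel SRB staining assessed overt cytotoxicity.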

Read-out in assay [5]: Monokine induced gamma interferon (MIG), CXCL9 (gene 4283)
Nature of the assay: BSK_BE3C_MIG: BioMAP Diversity Plus: BE3C Assay for Monokine induced gamma interferon (MIG) Biomarker Activity (AID 2283035). Particulars: primary human bronchial epithelial cells; actives raise or lower the signal. The procedure, abridged:
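hu bronchial epithelial 1° cells, 24 h cpd; MIG by ELISA; bidirectional fit, DMSO = baseline.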

Read-out in assay [6]: Transforming growth factor beta 1 (TGFb1), TGFB1 (gene 7040)
Nature of the assay: BSK_BE3C_TGFb1: BioMAP Diversity Plus: BE3C Assay for Transforming growth factor beta 1 (TGFb1) Biomarker Activity (AID 2283036;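 for outcome: TGF-b1 protein level measured by ELISA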). Particulars: primary human bronchial epithelial cells; actives raise or lower the signal. Summed up: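 ELISA readout of TGF-b1 from human lung bronchial epithelial primary cells, taken 24 h post-treatment. Gain or loss of signal fitted relative to DMSO baseline, with parallel SRB staining for overt cytotoxicity.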

Read-out in assay [7]: Plasminogen activator inhibitor-1 (PAI1), SERPINE1 (gene 5054)
The assay can be described thus: BSK_BE3C_PAI1: BioMAP Diversity Plus: BE3C Assay for Plasminogen activator inhibitor-1 (PAI1) Biomarker Activity (AID 2283037). The conditions noted are these: primary human bronchial epithelial cells; actives raise or lower the signal. The procedure, abridged:
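PAI-1 was measured by ELISA in human primary bronchial epithelial cultures 24 h after chemical dosing, with cytotoxicity checked by SRB total-protein staining in parallel cultures. Activity was fitted in both directions relative to DMSO.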

Read-out in assay [8]: urokinase plasminogen activator (uPA), PLAU (gene 5328)
The assay can be described thus: BSK_BE3C_uPA: BioMAP Diversity Plus: BE3C Assay for urokinase plasminogen activator (uPA) Biomarker Activity (AID 2283038).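 Note: uPA protein level quantified by ELISA in cell cultures; uPA read one day after compound addition.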 The conditions noted are these: primary human bronchial epithelial cells; actives raise or lower the signal. Summed up: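 Primary human bronchial epithelial cells, uPA measured by ELISA 24 h after dosing. Bidirectional change relative to DMSO; cytotoxicity checked in parallel cultures by sulforhodamine B total-protein staining.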

Read-out in assay [9]: Urokinase-type plasminogen activator receptor (uPAR), PLAUR (gene 5329)
Nature of the assay: BSK_BE3C_uPAR: BioMAP Diversity Plus: BE3C Assay for Urokinase-type plasminogen activator receptor (uPAR) Biomarker Activity (AID 2283039).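 For outcome: cells exposed to compound for one day before measurement.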 Particulars: primary human bronchial epithelial cells; actives raise or lower the signal. Summed up: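 uPAR levels were measured by ELISA after 24 h compound treatment of primary human bronchial epithelial cells, fitted in both directions relative to DMSO. Parallel SRB staining served as the cytotoxicity read-out.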

Read-out in assay [10]: Interleukin-6 (IL6), IL6 (gene 3569)
The assay can be described thus: BSK_CASM3C_IL6: BioMAP Diversity Plus: CASM3C Assay for Interleukin-6 (IL6) Biomarker Activity for (AID 2283040). Particulars: primary human coronary artery smooth muscle cells; actives raise or lower the signal.

Read-out in assay [11]: Tissue plasminogen activator (tPA), PLAT (gene 5327)
Nature of the assay: BSK_BE3C_tPA: BioMAP Diversity Plus: BE3C Assay for Tissue plasminogen activator (tPA) Biomarker Activity (AID 2283041).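 For outcome: tPA level quantified by ELISA one day after compound addition.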 Particulars: primary human bronchial epithelial cells; actives raise or lower the signal. The procedure, abridged:
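tPA measured by ELISA 24 h after dosing human primary bronchial epithelial cells (BE3C system). Changes in either direction were fitted against DMSO. Parallel cultures were stained with SRB to flag overt cytotoxicity.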

Read-out in assay [12]: Interleukin-8 (IL8), CXCL8 (gene 3576)
The assay can be described thus: BSK_CASM3C_IL8: BioMAP Diversity Plus: CASM3C Assay for Interleukin-8 (IL8) Biomarker Activity (AID 2283042).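 Note: IL-8 protein level quantified by ELISA.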 The conditions noted are these: primary human coronary artery smooth muscle cells; actives raise or lower the signal.

Read-out in assay [13]: Human Leukocyte Antigen - DR isotype (HLADR), HLA-DRA (gene 3122)
Nature of the assay: BSK_CASM3C_HLADR: BioMAP Diversity Plus: CASM3C Assay for Human Leukocyte Antigen - DR isotype (HLADR) Biomarker Activity (AID 2283043).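 Note: cell-surface HLA-DR protein level quantified by ELISA.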 Particulars: primary human coronary artery smooth muscle cells; actives raise or lower the signal.

Read-out in assay [14]: Macrophage colony-stimulating factor (MCSF), CSF1 (gene 1435)
Nature of the assay: BSK_CASM3C_MCSF: BioMAP Diversity Plus: CASM3C Assay for Macrophage colony-stimulating factor (MCSF) Biomarker Activity (AID 2283044).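 Note: M-CSF protein amount quantified by ELISA after 24 h exposure.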 The conditions noted are these: primary human coronary artery smooth muscle cells; actives raise or lower the signal.

Read-out in assay [15]: Low-density lipoprotein receptor (LDLR), LDLR (gene 3949)
The assay can be described thus: BSK_CASM3C_LDLR: BioMAP Diversity Plus: CASM3C Assay for Low-density lipoprotein receptor (LDLR) Biomarker Activity (AID 2283045).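 Note: LDLR protein level on the cell surface quantified by ELISA.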 The conditions noted are these: primary human coronary artery smooth muscle cells; actives raise or lower the signal.

Read-out in assay [16]: Monocyte Chemoattractant Protein-1 (MCP1), CCL2 (gene 6347)
Nature of the assay: BSK_CASM3C_MCP1: BioMAP Diversity Plus: CASM3C Assay for Monocyte Chemoattractant Protein-1 (MCP1) Biomarker Activity (AID 2283046).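 Note: MCP-1 level quantified by ELISA 24 h after dosing.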 Particulars: primary human coronary artery smooth muscle cells; actives raise or lower the signal.

Assay [17] can be described thus: BSK_CASM3C_Proliferation: Cell Proliferation Assessment in the BioMAP Diversity Plus: CASM3C Assay (AID 2283047).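 Note: sulforhodamine B total protein stain as relative cell number at 560 nm; sub-confluent cells exposed 48 h before staining; fitted both ways against DMSO so gain or loss of cell number.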 The conditions noted are these: primary human coronary artery smooth muscle cells.
Read-out in assay [18]: Monokine induced gamma interferon (MIG), CXCL9 (gene 4283)
The assay can be described thus: BSK_CASM3C_MIG: BioMAP Diversity Plus: CASM3C Assay for Monokine induced gamma interferon (MIG) Biomarker Activity (AID 2283048).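 Note: MIG protein level measured by ELISA.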 Particulars: primary human coronary artery smooth muscle cells; actives raise or lower the signal.

Read-out in assay [19]: serum amyloid A (SAA), SAA1 (gene 6288)
Nature of the assay: BSK_CASM3C_SAA: BioMAP Diversity Plus: CASM3C Assay for serum amyloid A (SAA) Biomarker Activity (AID 2283049).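 Note: SAA protein level quantified by ELISA.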 The conditions noted are these: primary human coronary artery smooth muscle cells; actives raise or lower the signal.

With `Cc1c([N+](=O)[O-])cc2c(c1[N+](=O)[O-])C(C)(C)CC2(C)C`, the outcome in assay [1], in assay [2], in [3], in assay [5], in [8] and in assay [10] was inactive. Besides, the result in assay [12], in assay [16], in assay [17], in [18] and in [19] was inactive. The AC50 was 20 µM (active) in assay [4]; 13.5 µM (active) in [6]; 5 µM (active) in assay [7]; 16.1 µM (active) in assay [9]; 10.6 µM (active) in assay [11]; 1.74 µM (active) in assay [13]. The values for the AC50 in assay [14] and in [15] were 0.378 µM (active) and 5.44 µM (active), respectively.

In the case of `O=C(O)C1C(C(=O)O)C2(Cl)C(Cl)=C(Cl)C1(Cl)C2(Cl)Cl` (stereo unspecified), the outcome in assay [1], in [2], in assay [3], in assay [4], in assay [5] and in assay [6] was inactive. The result in assay [7], in assay [8], in [9], in assay [10], in assay [11] and in [12] was inactive. Also, the outcome in assay [13], in assay [14], in assay [15], in assay [16], in assay [17] and in assay [18] was inactive. Moreover, the outcome in [19] was inactive.

For `Cc1cccc(N)c1`, the outcome in assay [1], in assay [3], in [4], in assay [5], in [6] and in [7] was inactive. The result in assay [8], in assay [9], in assay [10], in assay [11], in [12] and in [13] was inactive. The outcome in [14], in assay [15], in [16], in assay [17], in assay [18] and in [19] was inactive.

The AC50 is the midpoint of the concentration-response curve, whichever way the signal moves.

The values are drawn from PubChem BioAssay (EPA / NIEHS).
